Screens as filed in PubChem BioAssay.
Compounds with a hit are over-represented: about 4.6% of the library has one in this group of screens.
GAA850 FXN act = increases GAA850 frataxin promoter reporter activity | HEK293 lucGAA850 FXN promoter luciferase reporter, 24 h; percent of 10 µM SAHA response | activation, % at 6 µM | 0.56% of 360,000 active | AID 540364;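 active = activation above the average of all compounds screened plus 3 SD, cutoff fixed separately per campaign, cut at about 7.5% in these data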
HSF1 inhib = HSF1 inhibition; NIH3T3-HGL HSE-luciferase, MG132-induced, luminescence 8 h; active compounds read low; activity change, negative = inhibition, % at 7.5 µM (by protocol); 0.77% of 300,000 active;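 active = more than half of replicate wells show activity change below -50%, luminescence cut by over half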;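 note: luciferase reports HSF-1 transcriptional activity via heat shock element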
AHR act = activators of human aryl hydrocarbon receptor | P35869 | AHR-responsive luciferase reporter cells, luminescence | activation, % at 5 µM | 2.5% of 320,000 active; in the data active = activation above about 47%
HSF1 activator = increases HSF-1 driven luciferase reporter signal; NIH3T3-HGL HSF-1 luciferase reporter, MG132, 8 h; 100% = twice DMSO control signal; activation, % at 9 µM; 1.7% of 300,000 active;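 active = mean replicate activation of at least 50% with a set share of replicates each reaching 50%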
Numbers stand for hits; n = inactive; x = no result shown.

SMILES	GAA850 FXN act	HSF1 inhib	AHR act	HSF1 activator
COc1ccc(Nc2nc(N)nc(CSCCO)n2)cc1	n	n	n	n
O=C(/C=C/c1ccc(Cl)c([N+](=O)[O-])c1)Nc1cccnc1	n	n	n	n
c1ccc(-n2ncc3c(NCc4cccs4)ncnc32)cc1	n	n	n	66.0
CC(=O)Nc1ccc(S(=O)(=O)NC2(C(F)(F)F)NC(=O)N(CC(C)C)C2=O)cc1 (centres undefined)	n	n	58.2	n
Cc1ccc2cc(CNC[C@H]3O[C@@H](n4cc(C)c(=O)[nH]c4=O)C[C@@H]3O)c(N3CCOCC3)nc2c1	n	x	x	x
Cc1nnc(NC(=O)c2nc(S(=O)(=O)Cc3ccccc3C)ncc2Cl)s1	n	-77	n	n
Cc1c(C(=O)NC2CCCC2)oc2ccccc12	n	x	61	x
COCn1c(-c2cccc(Br)c2)nc2ccccc21	n	n	53.0	n
CC(=O)c1ccc(NC(=S)N2CCCCCC2)cc1	n	n	n	n
Cc1ccc(S(=O)(=O)N2CCN(CCc3ccccc3)CC2)c(C)c1	n	n	n	n
CCN(CC)c1ccc(C(=O)Nc2cccc(F)c2)cc1	n	n	n	61
Nc1nc(-c2ccc(Cl)cc2Cl)cn1N	n	n	65	n
CCOc1ccc(OCCSc2nc3ccccc3o2)cc1	n	n	n	n
COc1cc(C(=O)NCCOc2ccccc2C)cc(OC)c1OC	n	n	n	n
O=C(N/N=C/c1ccc2c(c1)OCO2)c1cc(-c2ccccc2)nc2ccccc12	n	n	51	n
C=CCOc1c(Br)cc(/C=C(\C#N)C(N)=O)cc1OC	n	n	n	n
CC(Sc1nc2ccccc2c(=O)n1CC1CCCO1)C(=O)Nc1ccc(S(N)(=O)=O)cc1 (centres undefined)	n	n	n	56
CCOC(=O)c1ccc2c(c1)nc(SCC(=O)N1CCCCC1)n2CC	n	n	n	n
O=C(Nc1nc2ccccc2[nH]1)c1ccc(OC(F)F)cc1	n	n	n	68
COc1cc(SC)ccc1C(=O)NCC1CCCO1 (centres undefined)	n	-74	n	n
CCOC(=O)c1c(C)[nH]c2cc(Br)c(OC)cc12	n	x	51	x
CCN1CCN(C(=O)C2CCN(C(=O)c3cc4sccc4n3CC)CC2)CC1	n	-70	n	n
CSc1ccccc1C(=O)N1CCN(c2ncccn2)CC1	n	-70.3	n	n
CC(=O)N=c1sccn1CC(=O)c1ccc([N+](=O)[O-])cc1	n	n	n	58.0
O=C(Nc1cccc(-c2ccc(N3CCOCC3)nn2)c1)c1ccc(Cl)cc1	n	n	n	n
SMILES	GAA850 FXN act	HSF1 inhib	AHR act	HSF1 activator
COC(=O)CN1C(=O)Nc2ccc(Cl)cc2C1c1ccccc1 (centres undefined)	n	n	n	n
COCc1[nH]nc2c1C1(CCSCC1)C(C#N)=C(N)O2	n	-85	n	n
C=CCc1ccccc1Oc1cc(F)nc(N)n1	n	n	n	n
O=C1Nc2ccccc2/C1=C/C(=O)c1cccs1	n	-64.9	118.0	n
COc1cccc(NC(=S)Nc2cc(C)cc(C)n2)c1	n	n	66	56
Fc1ccccc1/C=N/NC(=S)Nc1ccc(Cl)cc1Cl	n	n	77	n
C=CCOc1ccc2oc(=O)cc(C)c2c1	n	n	n	n
Cc1cccc(NC(=O)c2ccc(COc3cccc4ccccc34)o2)n1	n	n	71	n
O=C(NCC1CCCO1)c1onc(CSc2ccc(Cl)cc2)c1C(=O)O (centres undefined)	n	-61	n	n
O=C(CN(Cc1ccccc1F)S(=O)(=O)c1ccc(Cl)cc1)NCCCO	n	n	n	n
Cc1ccc(S(=O)(=O)NC(CCc2ccccc2)CC(=O)C(C)(C)C)cc1 (centres undefined)	x	x	n	x
COc1cccc(-n2c([S-])c(C(=O)Nc3ccc(S(=O)(=O)N4CCOCC4)cc3)[n+]3cc(C(N)=O)ccc23)c1	n	n	65	n
COc1ccc(/C=N/Nc2nc3ccccc3[nH]2)c(OC)c1OC	n	n	51	108
COc1ccc(/C=C/C(=O)c2ccc3c(c2)OCO3)cc1OC	n	x	n	x
Cc1ccc(C(=O)OCC(=O)NC2CC2)s1	n	x	n	x
COc1ccc(/C=C/C(=O)c2ccccc2)cc1COc1ccc(F)cc1	n	n	n	n
COc1ccc(C(=O)Nc2ccc(C(=O)NCCc3ccc(OC)c(OC)c3)cc2)cc1	n	n	n	n
CCC(CC)C(=O)OCC(=O)NC12CC3CC(CC(C3)C1)C2	n	x	n	x
COc1ccc(CNc2nc(-c3cccnc3)nn2C(=O)CC(C)C)cc1	n	n	n	n
CC(=O)Nc1ccc(S(=O)(=O)NCc2csc(C)n2)cc1	n	-87.1	n	n
O=C1S/C(=C/c2ccc(N3CCOCC3)o2)C(=O)N1Cc1c(F)cccc1Cl	n	n	n	102
CN(C)c1cc(-c2ccc(Cl)cc2)oc(=O)c1Cl	n	n	56	n
COCCn1c(C)cc(C(=O)CSc2ccc(NC(C)=O)cc2)c1C	n	n	n	n
COc1cc(C(=O)NCc2nnc(SCC(=O)Nc3c(C)cc(C)cc3C)o2)cc(OC)c1OC	n	n	n	n
Cc1cc(C)n(-c2nc(SCC(=O)O)c3c4c(sc3n2)CCCC4)n1	x	n	n	n
SMILES	GAA850 FXN act	HSF1 inhib	AHR act	HSF1 activator
C=CCN1C(=O)SC(Cc2cccc(OC)c2O)C1=O (centres undefined)	n	n	n	n
N#C/C(=C\c1ccccc1)C(=O)NC1CC1	n	n	n	n
Cc1ccc(C(=O)Cn2c(C(=O)/C=C/c3ccccc3)nc3ccccc32)cc1	n	n	n	185.7
COc1ccc(CNCC(O)COc2ccc(C(C)(C)c3ccccc3)cc2)cc1 (centres undefined)	n	n	n	194.1
Cn1c(-c2ccc(F)cc2)cnc1NCc1cc2c(cc1[N+](=O)[O-])OCO2	n	n	n	n
Oc1cccc(N2Cc3ccccc3C2)c1	n	n	n	n
Cc1ccc(/C=C/C(=O)Nc2ccc(S(=O)(=O)Nc3cc(C)nc(C)n3)cc2)cc1	n	n	n	63.8
CC/C(O)=C1\C(=O)CC(c2ccccc2)CC1=NCCC(=O)O (centres undefined)	n	n	n	n
CCOC(=O)c1c(C)[nH]c(C(=O)Nc2ccc(C)c(Cl)c2)c1C	x	n	n	63
CC(C)(C)NC(=O)COC(=O)c1ccccc1NC(=O)c1ccco1	n	n	n	n
CCCOc1cccc(-c2cc(C(=O)N/N=C/c3ccccn3)c3ccccc3n2)c1	n	n	x	143
Fc1cccc(/C=N/Nc2nc3ccccc3[nH]2)c1	x	n	n	n
COc1cc(NC(=O)c2cc3cccc(OC)c3o2)cc(C(=O)Nc2cccc(C(F)(F)F)c2)c1	n	-67	73	n
CCN1CCN(c2ccc(N3CCN(S(=O)(=O)c4cccc([N+](=O)[O-])c4)CC3)nn2)CC1	n	x	x	x
Cc1noc(NS(=O)(=O)c2ccc(N3Cc4ccccc4C3=O)cc2)c1C	n	-85	n	n
O=C(NC(=S)Nc1ccc(F)cc1)c1ccc2c(c1)OCCO2	n	-68	n	n
CC[n+]1c(/C=C/c2cc([N+](=O)[O-])ccc2O)ccc2ccccc21	n	-58	n	n
